According to PubChem BioAssay (Tox21):
Inconclusive results are not listed. Unmarked numbers belong to inactive results. The source made the active and inactive calls. The call rests on the fitted dose curve; in most records, active means well fitted cell-killing curve with a large enough effect in the repeat runs; inconclusive means weak or mixed curves; inactive means flat fitted curve, though single readings scatter.

Assay: qHTS assay to identify small molecule antagonists of the TGF-beta/Smad signaling pathway - cell viability counter screen (AID 1346824); further: nearly all actives have a fitted effect of over 50% in size
Conditions: SBE-bla HEK293T viability, CellTiter-Glo luminescence; series mostly up to 76.8 µM
Description: U.S. Tox21 Program National Center for Advancing Translational Sciences [NCATS] NIH Chemical Genomics Center [NCGC] U.S. Environmental Protection Agency [EPA] National Institutes of Environmental Health Sciences [NIEHS] National Toxicology Program [NTP] U.S. Food and Drug Administration [FDA] Tox21 Assay Overview: Transforming growth factor beta (TGF-beta) superfamily consists of a large number of structurally related dimeric proteins that act as hormones or local mediators in regulating a wide range of biological functions. This superfamily includes TGF-betas themselves, the bone morphogenetic proteins (BMPs) and the activins. These ligands induce oligomerization of serine/threonine receptor kinases and phosphorylate the cytoplasmic signaling molecules of Smad protein family. CellSensor SBE-bla HEK 293T cell line (Life Technologies, Carlsbad, CA), responsive to TGF-beta was used to screen Tox21 10K compound library for identification of agonists/antagonists of the Smad signaling pathway. This cell line contains a beta-lactamase reporter gene under control of the Smad binding element (SBE) stably integrated into HEK 293T cells. Also cytotoxicity of the compounds was tested in parallel by measuring the cell viability using CellTiter-Glo assay system in the same wells.
Tox21 Assay Protocol Summary: SBE-bla HEK 293T cells were dispensed at 4,000/well in 5 uL of assay medium into black wall/clear-bottom 1536-well plates using a Multidrop Combi (ThermoFisher Scientific, Waltham, MA) dispenser. After the assay plates were incubated at 37 C and 5% CO2 for an overnight, 23 nL of compounds dissolved in DMSO, positive controls or DMSO only was transferred to the assay plate by a Pintool station (Kalypsys, San Diego, CA). Compound transfer was followed by the addition of 1 uL of 0.25 ng/mL TGF-beta1 or assay buffer using two separate tips of Flying Reagent Dispenser (FRD, Aurora Discovery, San Diego, CA). The assay plates were incubated at 37 C and 5% CO2 for 5 hr. One uL of LiveBLAzer B/G FRET substrate (Life Technologies) was added using a Flying Reagent Dispenser (FRD, Aurora Discovery, San Diego, CA) and the plates were incubated at room temperature for 2 hr. Fluorescence intensity (405 nm excitation, 460 nm and 530 nm emissions) was measured using an Envision plate reader (PerkinElmer, Shelton, CT). For cytotoxicity read, 4 uL of CellTiter-Glo reagent (Promega Corporation, Madison, WI) was added to each well of the assay plates using FRD. After 30 min incubation at room temperature, the luminescence intensity was measured using ViewLux plate reader (PerkinElmer).
On the % scale 0 is the no-effect control and ±100 the full control effect.

| SMILES | outcome | viability change, negative = cytotoxic |
| --- | --- | --- |
| Cc1cccc(C)c1NC(=O)c1cc(S(N)(=O)=O)c(Cl)cc1O | inactive |  |
| CCCCCC | inactive |  |
| OCC(CO)n1cnc(-c2ccc(F)cc2)c1-c1ccnc(Oc2ccccc2)n1 | inactive |  |
| CCOC(=O)N1CCC(Nc2ccc(Cl)cc2N)CC1 | inactive |  |
| COC(=O)Nc1nc2ccc(C(=O)C3CC3)cc2[nH]1 | inactive |  |
| CC(=O)Oc1cccc(O)c1 | inactive |  |
| CCC(Cl)CC(Cl)C(Cl)C(Cl)C(Cl)C(C)Cl (stereo not given) |  | -12.4% [at 15.8 µM] |
| O=C(/C=C/c1ccc([N+](=O)[O-])cc1)c1ccccc1 | inactive |  |
| CC(C)OC(=O)c1ccccc1C(=O)OC(C)C | inactive |  |
| CO[C@@H]1[C@@H](OC)[C@H](C)[C@@](O)(CC(=O)O)O[C@H]1[C@H](C)[C@H]1O[C@@]2(CC[C@@](C)([C@H]3CC[C@@](C)([C@@H]4O[C@@H]([C@H]5O[C@](C)(O)[C@H](C)C[C@@H]5C)C[C@@H]4OC4C[C@H](OC)[C@@H](OC)[C@H](C)O4)O3)O2)C[C@H](O)[C@H]1C (stereo not given in full) | inactive |  |
| CC[C@H]1OC(=O)[C@H](C)[C@@H](O[C@H]2C[C@@](C)(OC)[C@@H](O)[C@H](C)O2)[C@H](C)[C@@H](O[C@@H]2O[C@H](C)C[C@H](N(C)C)[C@H]2O)[C@](C)(O)C[C@@H](C)CN(C)[C@H](C)[C@@H](O)[C@]1(C)O | inactive |  |
| Cc1ccc(Cl)cc1N | inactive |  |
| CC(=O)OCC(C)C | inactive |  |
| CCCCCCC(O)CCCCCCCCCCC(=O)OC (stereo not given) | inactive |  |
| CCC(C)(C)C(=O)O | inactive |  |
| O=C(Oc1ccccc1)c1ccc2ccccc2c1O | inactive |  |
| CS(=O)(=O)c1ccc([C@@H](C[C@H]2CCC(=O)C2)C(=O)Nc2cnccn2)cc1Cl | inactive |  |
| O=C(O)c1ccc(O)cc1O | inactive |  |
| CC(C)COC(=O)c1ccc(O)cc1 | inactive |  |
| c1ccc(CNc2ncnc3c2ncn3C2CCCCO2)cc1 (stereo not given) | inactive |  |

| SMILES | outcome | viability change, negative = cytotoxic |
| --- | --- | --- |
| CCc1ccc(C)cc1 | inactive |  |
| O=C(O)CN1C(=O)c2cccc3cccc(c23)C1=O | inactive |  |
| CC(C)C(O)C(C)(C)CO (stereo not given) | inactive |  |
| Cc1ccc2c(c1)CCCN2 | inactive |  |
| CN1C(CSCC(F)(F)F)Nc2cc(Cl)c(S(N)(=O)=O)cc2S1(=O)=O (stereo not given) | inactive |  |
| CCC(CO)(CO)CO | inactive |  |
| CC1CCCO1 (stereo not given) | inactive |  |
| CCCCCCCCCCCC(=O)OCC(O)CO (stereo not given) | inactive |  |
| CC[C@@H](CO)NCCN[C@@H](CC)CO | inactive |  |
| COc1ccc(-c2cc(C(F)F)nn2-c2ccc(S(N)(=O)=O)cc2)cc1F | inactive |  |
| O=S(=O)(O)CO | inactive |  |
| CCN(CC)CCNC(=O)c1cc(Cl)c(N)cc1OC | inactive |  |
| CCCCCCC(CO)CCCC (stereo not given) | inactive |  |
| CCN(CC)C(=O)/C(C#N)=C/c1cc(O)c(O)c([N+](=O)[O-])c1 | inactive |  |
| Oc1ccc2c(c1)Cc1ccccc1-2 | inactive |  |
| CC(C)(C)C1(CCc2ccc(Cl)cc2)CO1 (stereo not given) | inactive |  |
| COc1ccc(CCN(C)CCCN2CCc3cc(OC)c(OC)cc3CC2=O)cc1OC | inactive |  |
| O=C(O)CO | inactive |  |
| COc1cc(S(=O)(=O)Nc2ccccc2)c(OC)cc1N | inactive |  |
| CC(C)c1ccc(C(=O)N=C(N)N)cc1S(C)(=O)=O | inactive |  |
